Screening data as filed in PubChem.
This is a sample that favours compounds with a hit; in the whole collection about 1.7% have one here.
PTHR1 ag: qHTS for PTHR1 Agonists: Primary Screen | 410,000 compounds, 0.075% hits | HEK293 GP2 PTHR1 cells, GloSensor cAMP luminescence, 1 h | Potency, µM (highest dose often 115 µM), without a hit: top-dose activation, hits mostly activators; also: nearly all actives have a fitted effect of over 55% in size
Target sequence (Q03431 whole entry, looked up): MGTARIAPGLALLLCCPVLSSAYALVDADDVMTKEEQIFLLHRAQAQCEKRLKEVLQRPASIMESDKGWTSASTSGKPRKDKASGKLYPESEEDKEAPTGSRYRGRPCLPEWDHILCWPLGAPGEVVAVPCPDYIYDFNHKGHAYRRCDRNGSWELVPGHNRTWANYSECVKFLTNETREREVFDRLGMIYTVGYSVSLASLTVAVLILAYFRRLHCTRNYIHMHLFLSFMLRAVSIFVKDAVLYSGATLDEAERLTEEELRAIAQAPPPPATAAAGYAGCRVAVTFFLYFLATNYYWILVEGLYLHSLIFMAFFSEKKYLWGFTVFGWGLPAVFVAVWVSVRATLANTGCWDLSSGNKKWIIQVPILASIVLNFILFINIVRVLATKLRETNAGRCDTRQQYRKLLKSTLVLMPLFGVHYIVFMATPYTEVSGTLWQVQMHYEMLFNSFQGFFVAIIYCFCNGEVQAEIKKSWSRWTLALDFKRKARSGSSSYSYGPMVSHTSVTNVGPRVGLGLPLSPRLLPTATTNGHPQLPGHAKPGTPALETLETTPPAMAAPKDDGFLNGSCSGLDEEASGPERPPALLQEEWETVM
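HEK-293-derived GP2 cells expressing PTHR1 and a GloSensor cAMP reporter, 3,000/well, plated overnight, given luciferin plus IBMX (each 0.5 mM as added) for 1 h at 37 °C, then compound for 1 h at 37 °C. Luminescence was read after 15 min at room temperature.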
GLP1R cytotox: qHTS of GLP-1 Receptor Inverse Agonists: Cytotox Screen; HEK293 cAMP-luciferase reporter cells, luminescence, 24 h; Potency, µM (series often up to 38.3 µM), for inactives: at the top dose activity change, negative = inhibition, hits mostly inhibitors; 410,000 compounds, 0.13% hits; AID 624418, 2012;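 also: loss of luciferase light is scored as toxicity; % is scaled to controls: 0 for no effect and ±100 for the full control effect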
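Luminescence readout: signal drop marks cytotoxicity. Plated cells grew 12 h at 37 °C, 5% CO2, received 23 nL compound for 24 h, then got luciferase reagent, read after 12 min at RT.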
GLP1R ag: qHTS of GLP-1 Receptor Agonists. HEK293 GLP-1R CRE-luciferase, luminescence, 4-6 h; cells express a hypersensitive GLP-1R form. Potency, µM (highest dose often 45.6 µM), for inactives: at the top dose activation, hits mostly activators. 380,000 compounds, 0.007% hits; also: % of control where 0% means no effect
GLP-1R inv ag: qHTS of GLP-1 Receptor Inverse Agonists (Inhibition Mode). Glucagon-like peptide 1 receptor (Homo sapiens), P43220. HEK293 GLP-1R CRE-luciferase, luminescence, 24 h; GLP-1R form is constitutively active. Potency, µM (top dose mostly 38.3 µM), for inactives: at the highest dose activity change, negative = inhibition, most hits filed as inhibitors. 410,000 compounds, 1.6% hits. AID 624417, 2012; also: % is scaled to controls: 0 for no effect and ±100 for the full control effect; nearly all actives have a fitted effect of over 55% in size
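Seeding at 200 cells/uL, 12 h culture, 24 hr compound treatment, then luciferase reagent and a luminescence read; cells are HEK293 stably expressing a constitutively active GLP-1R plus cAMP-responsive luciferase.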
Numbers without * were called inactive; i = inactive; ? = inconclusive; / = no result shown; [ ] = remark or other dose. Calls follow the shape of the dose curve; as a rule, active = well fitted curve in the direction sought with a large enough effect; inconclusive = small, poorly fitted or top-dose-only effect, or another doubt; inactive = no such curve, though single readings can be large; an effect the other way counts as inactive or inconclusive. Potency is read from the fitted curve at half-maximal effect.

SMILES | PTHR1 ag | GLP1R cytotox | GLP1R ag | GLP-1R inv ag
O=C(c1ccccc1)c1ccc(OCC(O)CNCc2ccc(F)cc2)cc1 (configuration not stated) | -33% | -8% | 11% | ?
CC(=O)c1sc2c(c1OC(=O)c1ccc(Cl)cc1)c(=O)n(-c1ccccc1)c(=S)n2-c1ccccc1 | i | -18% | 0% | -3%
COc1ccc(S(=O)(=O)N2CC3CCCN3c3ccc(C(F)(F)F)cc32)cc1 (configuration not stated) | -71% | -2% | -6% | -15%
Cc1cc(C(=O)COC(=O)C2=COCCO2)c(C)n1-c1ccc2c(c1)OCO2 | -3%[57.5 µM] | -15% | 0% | ?
C=CCN(c1ccccc1Cl)S(=O)(=O)c1cccc(C(=O)NCCc2ccc(OC)cc2)c1 | i | -4% | -3% | 4.5µM*
O=C(N/N=C/c1ccnc2ccccc12)c1ccccc1O | -5% | 0% | 3% | 56%
COCCNC(=S)NN=C1CCCCC1 | 9% | -1%[7.66 µM] | -1% | -9%[7.66 µM]
CCOC(=O)c1cnc(-n2nc(C)cc2C)nc1NC(C)c1ccccc1 (configuration not stated) | i | ? | -3% | 2.5µM*
Cc1ccc(C)c(CN2C(=O)CSc3ccc(C(=O)NCc4ccc(F)cc4)cc32)c1 | -24% | 5% | -1% | 8%
COc1ccc(OC)c(C(c2nnnn2C2CCCC2)N2CCN(c3ccc(F)cc3)CC2)c1 (configuration not stated) | i | -12% | -2% | ?
CCCN(C(=O)c1cc2c(=O)n(CC)c3ccccc3c2s1)c1ccccc1F | i | 1% | -1% | -26%
Cc1cccc(N(C(=O)CNC(=O)c2ccco2)C(C(=O)NC2CCCC2)c2cccnc2)c1C (configuration not stated) | i | 1% | 10% | 4%
COc1cccc(CNC(=O)CCC2CCCN(Cc3cc4ccccc4o3)C2)c1 (configuration not stated) | i | 1% | 9% | 11µM*
CCc1ccc(NC(=O)CN(c2ccc(Cl)cc2)S(=O)(=O)c2ccsc2C(=O)OC)cc1 | -13% | 1% | / | 3.2µM*
CCCc1nc2ccccc2n1CCc1ccccc1 | i | -10% | 10% | 10µM*
CCc1cccc(NC(=O)C2CCCN(S(=O)(=O)c3cccs3)C2)c1 (configuration not stated) | -15% | -12% | 18% | 10µM*
O=C(Nc1ccc(Cl)c(S(=O)(=O)N2CCOCC2)c1)c1ccc2c(c1)OCCO2 | -32% | -20% | 2% | -28%
O=C1[C@H]2[C@@H](c3ccccc3)N[C@]3(CCCN(Cc4ccccc4)C3=O)[C@H]2C(=O)N1Cc1ccccc1 | -12% | 2% | -5% | -3%
CCCS(=O)(=O)N1CCCC(C(=O)NCCCOC)C1 (configuration not stated) | i | 1% | -1% | 3%
Cc1cc(CC(C)C)n(-c2nc3ccccc3c(=O)n2OCc2ccccc2)n1 | -25%[57.5 µM] | -15% | 1% | 7.1µM*
CCC1C(=NO)C(CC)C(c2ccccc2)NC1c1ccccc1 (configuration not stated) | -31% | ? | 0% | 3.5µM*
COc1ccc(CNC(=O)CCc2cn(C)c3ccccc23)cc1 | i | 7% | / | 4%
Cc1ccc(C(=O)N2c3ccccc3N(Cc3ccccc3)C(=O)C2(C)C)cc1 | -22%[57.5 µM] | 26% | 0% | 11µM*
CCc1ccc(-n2nc3ccc(NC(=O)c4cc(Cl)c(OC)c(Cl)c4)cc3n2)cc1 | i | -6% | 0% | -2%
CCc1ccc(NC(=O)C(CC)n2c(=O)c(-c3ccccc3NC(C)=O)nc3ccccc32)cc1 (configuration not stated) | i | -23% | / | 11µM*
SMILES | PTHR1 ag | GLP1R cytotox | GLP1R ag | GLP-1R inv ag
O=c1c2sc(-c3ccccc3)cc2nc2n1CCC2 | -20% | 2% | -18% | 5µM*
CCOc1ccccc1N(CC)C(=O)c1cc2c(=O)n(CC)c3ccccc3c2s1 | -57% | ? | -1% | 10µM*
Cc1ccn2c(=O)cc(CSc3nnc(NC(=O)c4ccccc4Cl)s3)nc2c1 | -21% | -3% | / | 3%
CCCOc1ccc(NC(=O)CC2C(=O)N(c3ccc(Cl)cc3)C(=O)N2CCc2ccncc2)cc1 (configuration not stated) | -35% | -22% | / | ?
CCc1ccc(C(=O)Nc2ccc3nc(C)ccc3c2)cc1 | -69% | -22% | 24% | ?
COc1ccc(/C=N/NC(=O)c2cc(C(C)(C)C)[nH]n2)cc1COc1ccc(F)cc1F | -28% | ? | -6% | 6.3µM*
Cc1cccc(C(=O)Nc2ccc3nc(SCC(=O)N4CCc5ccccc54)sc3c2)c1 | -7% | -2% | / | -13%
N/C(=N\OC(=O)c1cccc(Br)c1)c1ccccn1 | -29% | -12% | 0% | 6.3µM*
CN(C)CCCNC(=O)c1ccccn1 | i | -3% | -4% | 7%
COc1cccc(NC(=O)C(Cc2ccccc2)n2cccc2)c1 (configuration not stated) | -6% | -5% | 5% | 11µM*
CCc1nc2c(cnn2-c2ccc(Cl)cc2)c(=O)n1-c1ccc(OC)cc1 | -11%[57.5 µM] | -8% | 3% | 11µM*
COc1ccc(C)cc1NC(=S)N1CC(C)OC(C)C1 (configuration not stated) | -11% | 2% | -5% | 8%
CC(=O)N1CCOc2cc(S(=O)(=O)NCc3ccc(C)cc3)c(C)cc21 | i | -5% | / | 3%
CCc1ccccc1NNC(=O)c1snnc1C | i | ? | 11% | 10µM*
CC(C)(C)NCC(=Cc1ccccc1)C(=O)c1ccccc1 | -39% | 5µM* | -28% | ?
COc1ccc(-n2c(C)cc(C(=O)Cn3c(NCCO)nc4ccccc43)c2C)cc1 | i | -30% | 7% | 10µM*
O=C1c2cccc(O)c2C(=O)c2c(O)cccc21 | / | / | 2% | /
Cc1ccc(-n2c(C)cc(C)c(C#N)c2=O)cc1Cl | -16%[57.5 µM] | -1% | 1% | ?
Cc1ccc(S(=O)(=O)c2nc(-c3ccccc3)oc2N2CCCCCC2)cc1 | -62% | 0% | / | 6.3µM*
CC(C)CNC1=C(C(=S)Nc2ccccc2)C(=O)CC(C)(C)C1 | -22% | 56% | 18% | 4µM*
